# Screening data: PubChem BioAssay, several laboratories
# Rows were chosen to be rich in hits. Some 6.6% of all compounds tested hit in one or more screens of this group.
# Mdm2 MdmX PPI = inhibitors of human Mdm2/MdmX interaction. SaOS-2 split-luciferase Mdm2/MdmX complementation, luminescence. inhibition, % at 8 µM. 330,000 compounds, 3% hits;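 active = inhibition of at least 50% at 8 µM in the primary screen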
# Beta cell apopt = beta cell apoptosis inhibition | INS-1E cytokine-induced death, ATP luminescence, 48 h; percent of positive-control rescue, neutral wells zero | protection from apoptosis, % (test concentration not listed) | 300,000 compounds, 0.8% hits | AID 435005;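 active = Every replicate reaches about 75%, or at least half do and their mean reaches it too, limit read from the data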;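 also: 0% = cytokine-treated negative control wells and 100% = positive control rescue; higher means more ATP so stronger rescue from cytokine killing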
# MPTP inh = blocks calcium-induced mitochondrial swelling; 360,000 compounds, 1.4% hits; inhibition, % at 10 µM; isolated mouse mitochondria, Ca2+ swelling absorbance, 30 min;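 active = inhibition of 50% or more, scaled per plate between neutral and stimulator controls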;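 also: 0% = DMSO wells given calcium and 100% = 1 mM EGTA wells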
# Gli-Sufu block = antagonists of Gli-Sufu signaling; Sufu-KO-LIGHT fibroblasts, Gli luciferase reporter luminescence; inhibition, % at 5 µM; 340,000 compounds, 0.74% hits;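 active = inhibition above about 55%, limit read from the data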;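 also: 0% = DMSO-treated cells and 100% = wells with medium but no cells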
# CSC inhib = cancer stem cell inhibition; 300,000 compounds, 1.1% hits; inhibition, % at 7.5 µM; cancer stem cell-like cells viability, luminescence; AID 2717; in the data active = inhibition above about 75%; tested in HMLE shEcad cells
# NR3A LBD binder = modulates the human NR3A ligand-binding domain; NR3A LBD differential scanning fluorimetry, Tm shift; 0% = protein alone, 100% = glycine-bound protein; Tm shift relative to glycine control, % at 25 µM; 340,000 compounds, 2.5% hits;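 active = melting temperature shift of at least 10% of the positive control shift, at one fixed dose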
# Starred values were filed as active, the others as inactive; nt = not tested or not shown; ! = not confirmed by another sample.
SMILES,Mdm2 MdmX PPI,Beta cell apopt,MPTP inh,Gli-Sufu block,CSC inhib,NR3A LBD binder
Cc1ccc2nc(-c3ccc(NC(=O)CSc4ccccc4)cc3)[nH]c2c1,-45,nt,2,-17,nt,29*
CCn1c(C)cc(O)c(C(=O)Nc2cccc(Cl)c2)c1=O,34,3,2,-36,-4,-7
Cc1cccc(Nc2nc(-c3ccc(O)cc3O)cs2)n1,-86,-1,3,-61,97*,40*
COc1ccc(-c2csc(NC(=O)CN3C(=O)C4CCCCC4C3=O)n2)cc1OC (stereo unspecified),11,-1,2,-2,-13,12*
CC(C)[C@H](NC(=O)c1ccccc1)C(=O)OCC(=O)c1ccc(S(=O)(=O)N2CCCCC2)cc1,9,-5,0,-13,-1,-1
COc1ccc(NC(=O)CCC(=O)N2CCC(c3ccccc3)=N2)cc1S(=O)(=O)N1CCCCC1,nt,nt,0,0,nt,-1
CC(=O)Nc1c(I)c(NC(C)=O)c(I)c(C(=O)O)c1I,13,0,-1,-1,-10,13*!
CCOc1ccc2nc(NC(=S)N(C)C)sc2c1,-128,37,6,-19,nt,30*
On1ccccc1=S,nt,56,-8,74*,1,3
O=[N+]([O-])/C=C/c1cc2ccccc2[nH]1,-9,1,0,5,5,18*
CCOC(=O)c1c(-c2ccc(Cl)cc2)csc1NC(=O)CNCc1ccco1,-7,2,6,-3,77*,0
CCn1c(CNC(=O)c2ccc3c(c2)OCO3)nnc1SCC(=O)Nc1cc(C)ccc1OC,26,1,-6,5,-5,10*
CCCCOc1ccc(C(=O)NNC(=S)NC(=O)CC)cc1,nt,79*,7,16,47,-2
c1ccc(N2CCN(c3nc(NCc4ccco4)c4ccccc4n3)CC2)cc1,27,-2,6,-4,46,-4
O=C(/C=C/c1ccc(O)c(O)c1)NC(=O)c1ccccc1O,-7,nt,-1,-73,0,8
CC(=O)C(C)n1c(CN2CCN(C(=O)c3ccco3)CC2)nc2c1c(=O)n(C)c(=O)n2C (stereo unspecified),3,-3,0,-2,-9,2
O=C1c2cccc(OCC(=O)N3CCCc4ccccc43)c2CCN1Cc1ccccc1,30,8,0,-15,88*,2
Cc1ccc2nc(C)cc(N/N=C/c3ccccc3O)c2c1,-2,2,2,-11,-11,-5
COc1ccc(C(C[N+](=O)[O-])c2c(-c3ccccc3)cc3ccccn23)cc1OC (stereo unspecified),37,1,0,-7,10,0
Oc1[nH]c(=S)sc1/C=C1\C(c2ccccc2)=Nc2ccccc21,nt,-4,43,-10,48,16*
O=C(CSc1ccccc1)Nc1ccc2sccc2c1,6,-4,0,-2,-4,17*
CSc1nc(N)n2nccc2n1,nt,nt,1,nt,nt,nt
COc1ccc2nc(NN=C(C)c3ccccn3)cc(C)c2c1,nt,nt,0,79*,nt,-3
Cn1cc(/C=C2\SC(=S)N(NC(=O)c3cccc(Cl)c3)C2=O)c2ccccc21,nt,nt,6,3,nt,20*
O=C(/C=C/c1ccc2c(c1)OCO2)c1ccc(O)cc1O,nt,nt,3,-24,nt,32*
SMILES,Mdm2 MdmX PPI,Beta cell apopt,MPTP inh,Gli-Sufu block,CSC inhib,NR3A LBD binder
Nc1c(C(=O)Nc2ccc3c(c2)OCCO3)nnn1Cc1cccc(Br)c1,-75,2,-2,-62,77*,-4
CC(C)OCCCNC(=O)c1ccccc1NC(=O)C1=CSCCO1,2,-7,0,-2,-12,-2
CCCS(=O)(=O)Nc1ccc(Nc2c3ccccc3nc3ccccc23)c(OC)c1,nt,nt,3,79*,nt,-10
O=C(O)CC(c1cccc(O)c1)N1Cc2ccccc2C1=O (stereo unspecified),1,1,1,0,-2,1
O=C(Cc1ccccc1)Nc1ccc(NC(=O)c2ccco2)cc1,2,4,0,-8,-9,-12
O=C(N/N=C/c1c[nH]c2ccccc12)c1ccn[nH]1,-6,0,-3,-16,11,11*
CN1OC[C@@H]2CN(C(=O)C(C)(C)C)[C@H](c3cccc(Oc4ccccc4)c3)C[C@@H]21,nt,nt,0,nt,nt,nt
CCOC(=O)C(=O)/C(=C\N(C)C)c1onc(-c2c(Cl)cccc2Cl)c1C(=O)OC,19,-8,0,2,nt,11*
COc1ccc(/C(N)=N/OC(=O)c2ccc(Br)o2)cc1,-58,-1,-1,-64,nt,14*
CCOC(Cn1cc(C)c(=O)[nH]c1=O)OCC,22,0,-1,0,-3,-1
O=C(Nc1cccc(O)c1)c1c(O)c2ccccc2[nH]c1=O,-149,nt,2,-5,14,44*
COc1cccc(NC(=O)CN(C)C(=O)/C=C/c2cn(-c3ccccc3)nc2-c2ccc(C)cc2)c1,28,nt,-3,4,-3,17*
COc1cc(/C=C2\SC(N)=NC2=O)cc(Cl)c1O,9,7,0,-12,-16,1
COc1cccc(NC(=O)Nc2ccncc2)c1,16,-6,12,-8,-3,1
CCOc1ccc(N(C)S(=O)(=O)c2ccc(-c3ccc(=O)[nH]n3)s2)cc1,18,-1,-1,-24,-3,-3
C/C(=N/Nc1nc(-c2ccccc2)cc(-c2ccc(F)cc2)n1)c1cccc(N)c1,42,79*,0,-13,43,-5
COc1cc(/C=C(\C#N)c2nc3ccc(C)cc3[nH]2)cc([N+](=O)[O-])c1O,nt,nt,3,-26,nt,3
O=C(NS(=O)(=O)c1ccccc1)c1cccc(Br)c1,14,-4,1,6,10,21*
O=C(/C=C/c1ccccc1Cl)NCc1ccccc1,-19,4,0,-42,2,-2
Nc1nc(-c2ccccc2)c(-c2ccc([N+](=O)[O-])cc2)s1,43,93*,0,8,38,-1
CC1CCN(S(=O)(=O)c2cccc(C(=O)Nc3nncs3)c2)CC1,18,0,0,-2,-5,17*
CCCn1cc(CN2CCC(n3nccc3NC(=O)C(OC)c3ccccc3)CC2)c(C)n1 (stereo unspecified),13,-4,0,5,-4,0
O=c1c2ccccc2nc(/C=C/c2c[nH]c3ccccc23)n1-c1ccc([N+](=O)[O-])cc1,14,4,3,15,0,26*
COC(=O)c1sc2ccccc2c1NC(=O)c1ccc(S(=O)(=O)N2CC(C)CC(C)C2)cc1 (stereo unspecified),40,2,17,4,nt,1
Cc1cccc(C)c1Nc1nnc(SCC(=O)Nc2ncc(C(F)(F)F)cc2Cl)s1,-14,2,-14,-9,-8,12*
CC(C)CN(C(=O)c1ccc(-n2cncn2)c([N+](=O)[O-])c1)C1CCS(=O)(=O)C1 (stereo unspecified),26,-3,-1,-3,-6,0
